Reference: PubChem BioAssay (NCATS)
Several values for one entry are separate records, joined by “and”; a condition that tells them apart may be missing. Equal values may be shown once. Records with an inconclusive call do not appear. Where a call stands in place of a potency, no number is given. Activity calls are given as the source filed them. The call rests on the fitted dose curve; in most records, active means well fitted cell-killing curve with a large enough effect; inconclusive means small, poorly fitted or top-dose-only effect; inactive means flat fitted curve, though single readings scatter.
Potency means the concentration at half of the fitted maximal effect.

Assay: Cellular viability qHTS for adrenocortical cancer (ACC) cell line SW-13 (AID 1963989); further: nearly all actives have a fitted effect of over 65% in size;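 on activity (max response): cells grown in serum-free medium with ITS supplement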
Settings: SW-13 ACC cells viability, CellTiter-Glo, 48 h; activity (max response): hits give low values
How it was run: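 Luminescent ATP read-out (CellTiter-Glo, 20 min at room temperature) measured metabolically competent SW-13 cells after 48 h compound treatment. Final concentrations spanned up to 46 uM; bortezomib served as positive control.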
In the case of `NC(=O)[C@@H](CC1CC1)[C@@H](CCC(F)(F)F)C(=O)N[C@H]1N=C(c2ccccc2)c2cccc(F)c2NC1=O`, the activity (max response) is reported as -14.1% (inactive).
For `COc1ccc2[nH]cc(CCN(C(C)C)C(C)C)c2c1`, the activity (max response) was -8.69% (inactive).
For `CN[C@@H]1C[C@H]2O[C@@](C)([C@@H]1OC)n1c3ccccc3c3c4c(c5c6ccccc6n2c5c31)C(=O)NC4`, the Potency was 0.1 µM (active).
For `CNCC(=O)c1ccc(O)c(O)c1`, the activity (max response) was 2.58% (inactive).
For `CCC1(CCC(C)C)C(=O)NC(=O)NC1=O`, the activity (max response) was 0.531% (inactive).
With `CCC(=O)C(CCN(C)C)(c1ccccc1)c1ccccc1` the activity (max response) was -1.08% (inactive).
In the case of `C#C[C@]1(O)CC[C@H]2[C@@H]3CCC4=CC(=O)CC[C@]4(C)[C@H]3CC[C@@]21C`, the activity (max response) is reported as 3.93% (inactive).
For `O=c1c(C2CC(c3ccc(-c4ccc(Br)cc4)cc3)Cc3ccccc32)c(O)sc2ccccc12` (stereo not given), the Potency was 5.8 µM (active).
For `COC(=O)[C@]12CCC(C)(C)C[C@H]1[C@H]1C(=O)C=C3[C@@]4(C)C=C(C#N)C(=O)C(C)(C)[C@@H]4CC[C@@]3(C)[C@]1(C)CC2`, the Potency was 6.31 µM (active).
With `CC(C)=CCN1CC[C@@]2(C)c3cc(O)ccc3C[C@@H]1[C@@H]2C` the Potency was 39.8 µM (active).
With `COC(=O)c1cncn1C(C)c1ccccc1` (stereo not given) the activity (max response) was -8.99% (inactive).
In the case of `c1cc2ccc3cccc4ccc(c1)c2c34`, the activity (max response) is reported as -9.29% (inactive).
With `CN(C)CCc1c[nH]c2ccccc12` the activity (max response) was -12.4% (inactive).
In the case of `N#CC(C#N)=Cc1ccc(O)c(O)c1`, the activity (max response) is reported as 13.2% (inactive).
For `CC(=O)N1N=C(c2ccc(N)cc2)c2cc3c(cc2C[C@H]1C)OCO3`, the activity (max response) was -25.9% (inactive).
With `c1ccc(CN2CCNCC2)cc1` the activity (max response) was -9.53% (inactive).

Assay: Cellular viability qHTS for adrenocortical cancer (ACC) cell line NCI-H295R (AID 1963990); further: nearly all actives have a fitted effect of over 60% in size
Settings: CellTiter-Glo ATP luminescence, 48 h; series mostly up to 46.1 µM
How it was run: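 IC50 and maximal efficacy derive from four-parameter logistic modelling of titration curves, with reads scaled between DMSO-only wells (0%) and doxorubicin hydrochloride (100% inhibition). Compounds spanned up to 46 uM over 48 h.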
In the case of `CC(C)(C)CC(C)(C)c1ccc(O)cc1`, the Potency is reported as 8.91 µM (active) and 13 µM (active).
In the case of `NC(=O)[C@@H](CC1CC1)[C@@H](CCC(F)(F)F)C(=O)N[C@H]1N=C(c2ccccc2)c2cccc(F)c2NC1=O`, the Potency is reported as “inactive”.
For `COc1ccc2[nH]cc(CCN(C(C)C)C(C)C)c2c1`, the Potency was “inactive”.
For `CN[C@@H]1C[C@H]2O[C@@](C)([C@@H]1OC)n1c3ccccc3c3c4c(c5c6ccccc6n2c5c31)C(=O)NC4`, the Potency was 0.282 µM (active).
In the case of `CNCC(=O)c1ccc(O)c(O)c1`, the Potency is reported as “inactive”.
In the case of `CCC1(CCC(C)C)C(=O)NC(=O)NC1=O`, the Potency is reported as “inactive”.
For `O=S(=O)(c1ccc(Cl)cc1)c1ccc(Cl)cc1`, the Potency was “inactive”.
For `CCC(=O)C(CCN(C)C)(c1ccccc1)c1ccccc1`, the Potency was “inactive”.
With `CCOC(C(=O)OCCN(C)C)(c1ccccc1)c1ccccc1` the Potency was “inactive”.
For `CC(C)(NC(=O)O[C@@H]1CN2CCC1CC2)c1csc(-c2ccc(F)cc2)n1`, the Potency was “inactive”.
For `CCCCC/C=C\C/C=C\C/C=C\C/C=C\CCCC(=O)NCC(=O)O`, the Potency was “inactive”.
For `C#C[C@]1(O)CC[C@H]2[C@@H]3CCC4=CC(=O)CC[C@]4(C)[C@H]3CC[C@@]21C`, the Potency was “inactive”.
For `CC(=O)[C@H]1CC[C@H]2[C@@H]3CC[C@H]4C[C@H](O)CC[C@]4(C)[C@H]3C(=O)C[C@]12C`, the Potency was “inactive”.
With `O=c1c(C2CC(c3ccc(-c4ccc(Br)cc4)cc3)Cc3ccccc32)c(O)sc2ccccc12` (stereo not given) the Potency was 7.31 µM (active).
For `O=C1c2ccccc2C(=O)C1C(=O)C(c1ccccc1)c1ccccc1`, the Potency was 23.1 µM (active).
In the case of `COC(=O)[C@]12CCC(C)(C)C[C@H]1[C@H]1C(=O)C=C3[C@@]4(C)C=C(C#N)C(=O)C(C)(C)[C@@H]4CC[C@@]3(C)[C@]1(C)CC2`, the Potency is reported as 3.98 µM (active).
With `Nc1ccc([As](=O)(O)O)cc1` the Potency was “inactive”.
In the case of `CC(=O)O[C@@]12CO[C@@H]1C[C@H](O)[C@@]1(C)C(=O)[C@H](O)C3=C(C)[C@@H](O)C[C@@](O)([C@@H](OC(=O)c4ccccc4)[C@H]21)C3(C)C`, the Potency is reported as “inactive”.
With `CN1CCC(N(Cc2ccccc2)c2ccccc2)CC1` the Potency was “inactive”.
With `CC(N[C@H]1C[C@@H]1c1ccccc1)c1ccc2c(c1)OCCO2` (stereo not given in full) the Potency was “inactive”.
With `CC(C)=CCN1CC[C@@]2(C)c3cc(O)ccc3C[C@@H]1[C@@H]2C` the Potency was 31.6 µM (active).
For `COC(=O)c1cncn1C(C)c1ccccc1` (stereo not given), the Potency was “inactive”.
In the case of `c1cc2ccc3cccc4ccc(c1)c2c34`, the Potency is reported as “inactive”.
For `O=c1[nH]c2ccccc2n1C1CCN(CCCC(c2ccc(F)cc2)c2ccc(F)cc2)CC1`, the Potency was 23.1 µM (active).
For `COc1ccc2c3c1O[C@H]1[C@H](O)CC[C@H]4[C@@H](C2)N(C)CC[C@@]341`, the Potency was “inactive”.
For `Nc1ccc([N+](=O)[O-])cc1`, the Potency was “inactive”.
With `CN(C)CCc1c[nH]c2cccc(O)c12` the Potency was “inactive”.
In the case of `CN(C)CCc1c[nH]c2ccccc12`, the Potency is reported as “inactive”.
With `C[C@@H]1CC[C@H]2[C@@H](C)C(=O)O[C@@H]3O[C@@]4(C)CC[C@@H]1[C@]32OO4` the Potency was “inactive”.
With `C[C@]12CC[C@H]3[C@@H](CCC4=CC(=O)CC[C@@H]43)[C@@H]1CC[C@@H]2OC(=O)CCC1CCCCC1` the Potency was “inactive”.
In the case of `O=C1C(I)=CC(=C(c2cc(I)c(O)c(I)c2)c2ccccc2C(=O)O)C=C1I`, the Potency is reported as 20.6 µM (active).
In the case of `O=c1oc2ccccc2c(O)c1C(CC(O)c1ccc(-c2ccc(Br)cc2)cc1)c1ccccc1` (stereo not given), the Potency is reported as 18.4 µM (active).
With `N#CC(C#N)=Cc1ccc(O)c(O)c1` the Potency was “inactive”.
For `O=C(O)c1cc(Oc2ccc(C(F)(F)F)cc2Cl)ccc1[N+](=O)[O-]`, the Potency was “inactive”.
For `O=C1NCN(c2ccccc2)C12CCN(CCCOc1ccc(F)cc1)CC2`, the Potency was “inactive”.
In the case of `CC(=O)N1N=C(c2ccc(N)cc2)c2cc3c(cc2C[C@H]1C)OCO3`, the Potency is reported as “inactive”.
For `CC#C[C@]1(O)CC[C@H]2[C@@H]3C[C@H](C)C4=CC(=O)CC[C@]4(C)[C@H]3CC[C@@]21C`, the Potency was 8.2 µM (active).
In the case of `Nc1c(Cl)c(Cl)c(Cl)c(Cl)c1Cl`, the Potency is reported as “inactive”.
For `c1ccc(CN2CCNCC2)cc1`, the Potency was “inactive”.
